aSyn 5UTR act = Activators via SNCA 5'UTR binding, MLPCN | alpha-synuclein 5'UTR reporter, activators screen | activity score, % (tested at 7.5 µM), hits read low | actives 7.1% (n = 300,000) | AID 1814, 2009; in the data active = activity score below about -60%
Hits are given with their value; . = inactive. Only a sample is shown.

SMILES	aSyn 5UTR act
COP(=O)(OC)C(Nc1ccc(C)cc1)c1ccc([N+](=O)[O-])cc1 (stereo not drawn)	-159
COC(=O)c1ccc2nc(NC(=O)COC(=O)CSc3nc(C)cc(C)n3)sc2c1	-88
Cc1ccc(NP(=O)(c2ccc(N(C)C)cc2NC(=O)c2cccs2)N2CCOCC2)cc1 (stereo not drawn)	-91
Nc1c(C(=O)c2cccs2)oc2ccccc12	-98.9
Cc1ccc(C(=O)c2sc3nc4c(cc3c2N)CCC4)cc1	-132.4
Cc1ccccc1C(=O)N1CCc2cc(-c3csc(NC(=O)CN4CCCC4)n3)ccc21	-98.8
CCOC(=O)C1(Cc2cccc(OC)c2)CCCN(C(=O)CSC)C1 (stereo not drawn)	-97
COCCNc1nc2sc3c(c2c(=O)n1Cc1ccco1)CCCCC3	-72.2
Cc1csc(N/N=C/c2ccccn2)n1	.
Cc1ccc(NC(=O)CSc2ncc(-c3ccccc3)n2C(=O)c2ccccc2)cc1	-64
CCN(C(=O)c1cc2c(=O)n3ccccc3nc2n1C)C1CCCCC1	-75
Cc1[nH]c2ccccc2c1CN1CCc2ccccc2C1	-62
c1ccc(-c2cc(N3CCCCCC3)n[nH]2)cc1	-74
CCCN(CCC)CCCNC(=O)c1cc2c(=O)n(CC)c3ccccc3c2s1	-300
O=C1c2ccccc2C(Nc2ccc3c(c2)OCCO3)N1c1ccc(Cl)cn1 (stereo not drawn)	-75.9
CC1(C(=O)Nc2nc3ccccc3s2)CC1(Br)Br (stereo not drawn)	-117.9
O=c1nc2c(-c3cccc(Br)c3)n[nH]n2c2ccccc12	-175.9
O=C(/C=C/c1ccc(F)cc1)NC(=S)NNC(=O)c1cnccn1	.
O=C(Nc1ccc2oc(=O)ccc2c1)c1cc2ccccc2o1	-177
Fc1cccc(Cl)c1Cn1nnc(-c2ccc3c(c2)OCO3)n1	-96.9
CCCCOc1ccc(Br)cc1/C(C)=N/NC1=NCCN1	.
CC/C(=N/NC(=O)c1ccccc1)c1ccc(OCCN2CCOCC2)cc1	-103.2
CS(=O)(=O)N1CCN(c2ccc(NC(=O)c3ccc([N+](=O)[O-])o3)cc2)CC1	.
Cc1ccc(C(=O)Nc2sc(C)c(-c3ccccc3)c2C(N)=O)cc1[N+](=O)[O-]	-81
Clc1cc(NCc2cccs2)ccc1N1CCOCC1	-105.2
SMILES	aSyn 5UTR act
CCC(=O)NCCc1nc2cc(NC(=O)c3ccccc3Cl)ccc2n1C	-77.6
Cc1cccc(C)c1N1CCN(C(=O)Nc2ccc3c(c2)OCCO3)CC1	-74
Cc1occc1C(=O)N=Nc1c(O)n(C)c2ccccc12	-246.8
O=C(Nc1ccc(N2CCOCC2)c2nonc12)C1CCCC1	-142
Cc1csc(N/N=C/c2ccc([N+](=O)[O-])cc2)n1	-148
Cc1nc2ncccn2c1-c1csc(Nc2ccc(N(C)C)cc2)n1	.
N/C(=N\OC(=O)COc1ccccc1)c1ccncc1	-82
CC(=O)c1cccc(NC(=O)NC2CCCCCCC2)c1	-70.5
CCc1ccc(/C=C2\SC(=S)N(CCC(=O)NC3=NCCS3)C2=O)cc1	.
COc1ccc(C2CC(c3ccccc3OC(C)=O)=NN2C(C)=O)cc1 (stereo not drawn)	-79
CCOc1cccc(-c2c(C(=O)N/N=C(\C)c3ccccn3)nnn2-c2nonc2N)c1	.
Fc1ccccc1-c1nc(-c2ccc(Br)o2)no1	-74
Cc1ccc(C2(C)NC(=O)N(CC(=O)Nc3ccc(-c4nc5ccc(C)cc5s4)cc3)C2=O)cc1 (stereo not drawn)	-160
C/C(CC1CC(COCC(C)C)OC1=O)=N\Nc1nc(-c2ccccc2)cs1 (stereo not drawn)	-82.2
O=C(Nc1cccc(C(=O)Nc2ccc(Br)cc2)c1)c1ccccc1	-110.7
Cc1nc2ccc(NC(=O)c3ccccc3)cc2s1	-106
Oc1c(/C=N/Nc2cccc3cccnc23)ccc2ccccc12	-163.9
CC1C(O)=C(c2nc3ccccc3[nH]2)C(=N)N1c1ccccc1 (stereo not drawn)	-131
CC1=Nc2cc(C(=O)NCc3ccco3)ccc2Sc2ccc(C)cc21	.
CC(=O)c1cccc(NC(=O)c2ccc3ccccc3c2)c1	-144.5
O=C(Cc1cnn(-c2ccccc2)c1)c1ccc(O)c(O)c1O	-81.0
CCOC(=O)Nc1nc(-c2ccccc2)c(C(=O)c2ccc(Cl)cc2)s1	.
CCN=C1S/C(=C\c2ccc(Sc3ccc(Cl)cc3)o2)C(=O)N1CC	.
CC(=O)c1c(C)[nH]c(C(=O)OCCOc2ccccc2)c1C	.
CC(C)OC(=O)c1ccc(NC(=O)c2ccccc2)cc1	-78
SMILES	aSyn 5UTR act
Oc1ccc(C2C(c3ccccc3)=NN=C(c3ccccc3F)N2O)c(O)c1 (stereo not drawn)	-91
CCOc1ccc(-n2c(SCC(=O)Nc3nccs3)nc3c(c2=O)SCC3)cc1	.
CC(=O)n1c(Cl)c(NC(=O)CCl)c2ccccc21	-80
CC1CCN(S(=O)(=O)c2ccc(C(=O)Nc3nnc(-c4ccco4)o3)cc2)CC1	.
O=C(COc1ccc(Br)cc1Br)NC(=O)NC1CCCC1	-236.9
CCOC(=O)c1c(C)[nH]c(N=Nc2ccc(C)cc2)c1C	-271
COc1ccc(C(CNC(=O)c2sccc2C)N2CCOCC2)cc1 (stereo not drawn)	-69.9
O=C(c1ccccc1)c1cnc(Nc2ccccc2Cl)s1	-96
CCOc1ccc(C(=O)Nc2nnn(CC)n2)cc1	-86
CCOc1ccc(N/C=C/C(=O)c2ccc3ccccc3c2)c([N+](=O)[O-])c1	-158.5
Cc1ccc(C)c(OCc2cc(C(=O)N3CCN(c4ccccc4)CC3)no2)c1	-115
CCOC(=O)c1ccc(N/C=C2/CCCC(C)C2=O)cc1 (stereo not drawn)	-152.8
Cc1ccc(NC(=O)NCC(c2ccccc2)N(C)C)cc1 (stereo not drawn)	-107.1
Clc1ccc(-c2cc(COc3ccccc3)on2)cc1	-90
O=[N+]([O-])c1ccc(NCc2ccccc2)nc1	-67.5
CCOC(=O)C1(Cc2cccc(OC)c2)CCCN(C(=O)CCc2cccnc2)C1 (stereo not drawn)	-133
N/C(=N\OCc1ccc([N+](=O)[O-])cc1)c1ccccn1	.
O=C(O)c1ccccc1-c1ccccc1C(=O)Nc1ccc(-c2nc3cc(Cl)ccc3o2)cc1	-77
C/C(=N\OC(=O)c1cccc(C)c1)c1sc(-c2ccccc2)nc1C	-147
COc1ccc(CNCCC(c2ccc(OC(C)C)cc2)c2ccccc2OC)cc1 (stereo not drawn)	.
CCOC(=O)c1sc(NC(=O)CCc2ccccc2)nc1C	-146
O=C(Nc1ccc(Cl)cn1)c1cccc(F)c1	-204.1
COc1ccc(C(=O)N2CCc3ccc(NC(=O)c4ccccn4)cc3C2)cc1F	-101.2
Cc1ccc(C2CC(c3ccccc3)=NN2C(=S)Nc2ccccc2)o1 (stereo not drawn)	-65.1
CC(/C=N/Nc1nnc(C)c(=O)[nH]1)=C\c1ccccc1	-97.3
SMILES	aSyn 5UTR act
CCOc1ccc2[nH]c3c(NCC(C)C)ncnc3c2c1	-99
Cc1cccn2cc(COc3cccc([N+](=O)[O-])c3)nc12	-65.1
CCN(CC)S(=O)(=O)c1cccc(C(=O)Oc2cccc(NC(=O)c3cccs3)c2)c1	-66
Cc1ccc(/C=C/C(=O)NCc2cccs2)cc1	-68.5
O=C(Nc1ccccc1)OC1CC2CC1C1CCCC21 (stereo not drawn)	-141.0
Cc1c(C)n(C)c2ccc(C(=O)NCCc3ccco3)cc12	-74.4
O=C(c1ccco1)n1nc(-c2ccc(Cl)cc2)nc1NCc1ccco1	-176
CC(=O)c1ccc(NC(=O)c2cccc(NC(=O)c3ccccc3)c2)cc1	-115.6
CC(=O)c1cccc(NC(=O)CN2C=NS(=O)(=O)c3ccc(C)cc32)c1	-124
CC(C)(C)c1ccc(-c2cc(C(=O)NNC(=O)Nc3ccccc3)c3ccccc3n2)cc1	-124.0
CCOC(=O)c1cc(-c2ccc3c(c2)OCCO3)n[nH]1	-173.7
CC(C)(C)c1cc(C(=O)N/N=C/c2ccco2)n[nH]1	-146.1
CC1CCN(c2nc3ccc(C(=O)NCCCN4CCCCC4C)cc3s2)CC1 (stereo not drawn)	-277
